Measured values as given in the supplement of paper PMC10681739.
± gives the standard deviation of the averaged measurements. In all, about 4,100 sequences were measured (“arbitrary fluorescence units”: median about 780, highest 2% from about 22,000 on). The list comes from a sample in which the highest values are over-represented; it also holds similar and randomly drawn sequences.

Molecular target: T1, ETS1 (UniProt P14921)
T1 sequence: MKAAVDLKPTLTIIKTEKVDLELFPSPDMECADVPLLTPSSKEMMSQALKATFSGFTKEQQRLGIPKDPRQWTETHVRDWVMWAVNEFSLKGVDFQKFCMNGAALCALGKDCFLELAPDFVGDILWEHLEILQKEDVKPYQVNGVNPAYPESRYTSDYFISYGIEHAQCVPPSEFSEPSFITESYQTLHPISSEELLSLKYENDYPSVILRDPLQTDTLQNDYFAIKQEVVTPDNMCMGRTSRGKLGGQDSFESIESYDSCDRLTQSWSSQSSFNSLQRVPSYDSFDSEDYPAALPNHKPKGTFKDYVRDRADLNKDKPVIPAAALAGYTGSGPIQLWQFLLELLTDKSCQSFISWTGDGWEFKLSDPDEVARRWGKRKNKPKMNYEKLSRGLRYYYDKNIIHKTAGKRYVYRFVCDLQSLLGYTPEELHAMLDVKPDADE
Test: ETS1 binding intensity (PBM fluorescence), ETS1 alone (arbitrary fluorescence units); higher = stronger binding
Settings: ETS1 concentration 1 nM; RUNX1 concentration 0 nM
Method: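 gcPBM on 36-bp genomic-derived probes (partner site mutated) containing one ETS1 site and no RUNX1 site. Recombinant human ETS1 (1 nM) was incubated alone or with RUNX1 (25 nM) and detected by anti-ETS1 antibody fluorescence. Values are medians over 4 replicate spots (not normalised). The probes sit in constant array flanks that are not printed.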

Sequence	ETS1 binding intensity
TCCAGCGCCGCTGGGCCAACGAGAGCGCTTCCGGCC	1740
TGCTCCACTCGGAAGTGGTGCCGAAGCTCTTCGATG	905
CGACGTCACTTCCGCTGGTTCAAGCACCGTGAGACT	21400
ACACCGTGCTTTTCGGTTCCCGGAAGTCCTTCAGGC	1560
TTGCGCCGGACGCCACTTTCGGTCCCCGTGGACACG	602
CACTCCCCTCCCGAGGTCACACTTCCGGCGGCCACC	7960
AGCAACCTACTACCCGGCGCCTGATTCACTTCCCTC	391
CTGCCCATCGCTGTTAACTTTTCCGCCTCCTTAAAG	492
ATGGATGGGGTTGCTTGCGTGAGGAAATACTTGATG	524
TGCGCTCGATTGTGAGCGGGGGCGGAAAGAGGCGCC	471
TGGCCTCTTCGGCCCTGGCCTTGACTTCCTTTCCTC	362
GCTCGCAGCCCCAAGAGGTGGCCTTCGGTTCCGGGG	382
GCCCCGGAAGCTCCTTAAGGAGGACCGTGTGAGTTT	1880
GAGAAACGTCAGGCATGGCCGGGCCACCAGGAAAAC	347
GAACTTCCGGGACCACGTGACGTAGAACTACAACAA	32800
AAATGAGCGGAGGTTGAGCCCTACTTCCGGTGGTGC	14100
CTCCGCGCAGCCCCAGAGACCCTTGGGAAGTGTGGT	320
CCCAATTTCCTTTGCTCTGCTGTCTGCCAACCCCAA	3560
GTCACTGTCGTATTTACTTTAGCTTCCTGTTCATCC	1880
AGGCTCATTTCCTGTTTTCATGTAGTTTAGAGAAAA	24300
CAGTCTGGCCATGAGGTGCCACTTCCTCTCTGGTTT	1550
TCCCTCCTCCGCTCAGACCCACTTCCTGTCTGCTTC	8330
TGCGCCGGAAGTGCATGAGCTGCCGATGAGGTGCTT	8970
GGTCTCTGCTTCCGGTCCTTGGGGTAGCACCTCTGT	32000
CATCTGTTGTCTCCTTGAAGTCACATCCCACAGGAG	438

Sequence	ETS1 binding intensity
GTAGCAACAGCAGGCTCACACACCGGAAGTGCTCGC	9380
TTGCTCCCGGAAGCCCCGCCCGTCCGTGGCTCCTGA	1350
CTTCCTTCCCTTCCTTCTGCTCCCTCCCAGAGCCGC	852
TGAGCCCTACTTCCGGTGGTGCTGTGCTCTGCCCCT	29700
CCTGACTTCCTCCTCCCCCTCCCGCCCCAATTCCGC	4620
CCGCCGACACACTTCCGGCGGCCACCAGAGGGTATT	21200
TTTCTGATTGTAGTTTCAAATTATTTCCTGTGTTGG	1770
CTCCATTATTCCGGCCAGGTGCCCTTCTGGGATAAG	670
CAGGACCCCTGTACTCCGGGTGAAGCGGAAGCGCAG	667
CCGCGTCCTCAGAGGTCCGGCCGGAAGTCACCTGAA	8340 ± 1500
CTCGTGTTTTGTAGCTGTGTTCTGTCCGGTCAGTTG	502 ± 32
GGCTGCGACTTCCGGACTGCTCCTGGCCGCTGGGGG	22900 ± 1200
GCGCACTTCCGGGCTGGTGAACGCGTTGACGTCACC	35400
TTTCACTTCCGGCATGTTTTTCACCTACAGGGATAT	35500
TGAGGTGCTAAAGCACCAAGCACTTCCTGCTGTTAG	3380
CGTCCCCGAAAAGCCGCGGCAGAAACTTCCGGCGGT	3130
CTGTCTGCTTCCCGTGGCCAGCCCTGATCGCGGCCC	953
GTCCCCTCGGTGTCACAGCAATATCCGTTCTTTGAT	1190
CACTTCCTGCCCTCTTCCACTTTCAAAATCACATCA	31900
GTGACGTGGCTGTAGGTCTCATTTCCTGCACGGCCT	2060
GGGCCCACATCCGGCGCGCGCAACAGCAGCCTACTG	25800
CTGCCAGAGCACACAGTTTGCACTTCCGGGGCGGGC	2710
CTGTCGTGACCCGGCAGGAGTAGCGTCGGAAGCAAT	403
CAAAGTGATGGGGGAAATGGTTGTAGTTTTGGGTGG	514
CGTACGCGCACTTCCGGTCTTTGTGACTTGCAGCTC	38700

Sequence	ETS1 binding intensity
TTCTCTGGGGACAATTAGGGTTTCTGGGTTTCCTGA	457
CGATTCCGGATTGGTCCAATTCCAGCGCCGAAGCCC	673
TCTAAATCACTTCCTGTTACAGAAACTACAGGCCTG	26900
CACTTCCTGTCAAAGCCAGTTCCTTAGCCGCTTAGG	45000
CTCCTGCTCACAGAAGCTCACTGTTTCCTGTCTAGC	2690
CTCGGCCAGGAAGCACTGAGCCACTTCGGCATCGCA	591
GTGTCCTGTGCTCTCCTCTGCGCCACTTCCCTGCCT	623
AGTTTTCCGTCGGGCTCCCAGTGACGCCGAAGAGGT	2580
ACTCACTTCCGTTTAGCTTATCAACTACCAAGAGAC	35500
TCCTGGCTGCCCCCAAGGCCAGGAAGAGCGAAAACA	434
CCGAGCGCACCAGCTCCCGCGCGTGGTTCCGCCGCT	324
TTCAGGTGACTTCCGGCCGGACCTCTGAGGACGCGG	24100 ± 4200
CTCTGCTTCCTGTCTTTGAATGCCTCTGTGATTTTC	13400
GCCCTACCCAGCGGCGGCCGGACGCTTCGGCGCAGG	435
TTCTGCTACATCCTGCCCACTCCCTGTGACTTCCAC	9350
CCGCTTCCGGCCTTCGCCCGGCTTAGCCGCGTCGCA	34700
ACCCACTTCCTGTTAGAGCATCTTTGCAACCCCAGG	30200
GCGCGGACTCCGGGAAGCTGAGCGGCAAAGACCGTG	359
GATGAGGGCTTGCGCGCAAACAGCCCGGAAATGAGG	1010
TTCACGCTCCGTAAGCTCGCTCCTTCCGGGACGCAG	643
AGACCCTGTTGTCACATGGCAGGAAGTCTGCAGGTT	1060
GGCCTACGGGAGGGCCCGCCTTGGCTGCTTCCGCAG	310
CCACCGTGCTGTAAACTGCACTTCCTCACTTAGCAC	870
AAATCAAAACCCCAATCAGATACCACTTCCTGCCCA	2350
TATTTCCTGTGCACAGAAGCAGCTGGGCCGAAGAGT	34400

Sequence	ETS1 binding intensity
GAGAACTTCCGGTGCGCTCCCCGGGACTGCAGTCCC	46000
GGGGCAGGAAGTGGAGGTTTGAAGTGCTTTAGAGTA	7390
GGGCCCCTCAGCCCGACCGCCTGACCGGAAGTGCAG	5030
ACAAAGTCAGTGGCAATGTGGAACGTCCGCCAAGAG	384
TTTATCCTTATTTCCTGGCTTCGCCTACAAGCACAG	5090
CTGACTTGTTGTAGTCTCTGCCACTTCCTGAGGTGT	668
GCCCGGCTTAGCCGCGTCGCGGAAGTCCGCTCTCTG	397
GGCGGCTGTGAGCGCAAAACCCAAAACTTCCGATGG	452
AGAAAACTACATTCAATTCTCTTTACACAGGATGTT	661
GTCCTCTTCCTGTCCCCCAGGTGGGCATGTGATTTG	6800
GCGCCCCGCTTCCGGGGCCGCCCTAAACGGCGGCCG	10100
ACAGAGGTGCTACCCCAAGGACCGGAAGCAGAGACC	3940
AGGTACAACACCAGACGGTAGGCCAGGAAATCGCAG	407
AACATCCTGTGTAAAGAGAATTGAATGTAGTTTTCT	25200
CCCGGCGGCTACTTTCGGTCACTTTCGCCGGAACCT	444
CAACAACCGGAAGTGGGGCGGGCCGTAGTACCCGCC	35100
GCAGATATCACAGACTCTCTCCTTTCCTGCTGAATA	546
CCTGCTGCTGTCAGCCCTGTCTCTTCCTGTTTCTGC	1030
AAACTACTTCCCCATATCATCTGTAGCTTGCACAAC	1180
CACGGTCTTTGCCGCTCAGCTTCCCGGAGTCCGCGC	458
GATGACTTCCTCAGTTCAGGGCTATGTACGGGGGAG	4670
ACCAAGTTTCGGGCAGGATCTTCCTGTAGTTTGCCT	566
CCGCGAACAGCAGAATTCCCGCCTTCCGCAGCCCGG	480 ± 6.2
AAAGCATTTCCTGCCTTGACTTAACTACAAGACAGG	25700
TTCTATCCTGCCTTGCATGTCTTTAATCACACTGAG	1540

Sequence	ETS1 binding intensity
GTAGGGCCGGACGGCAGGCTCCGGGATAGCGCCACG	416
CTTAGCACTTGTAGTCAGCCTGCTTCCGGCTGTGGC	2100
AACCTCCGACTTCCGGCCGCGCAGCGGAGGGCTGAG	32100
CTCCCACGCTCCCCTTCCGGCCCCGCTGCGCTGTGA	3160
CGGAGAGCTCGCGGCAATTCCGTTTCCCCGCCCTTT	404
AGAAGTGCAGTGGAGGAGGGCCGGAACGGTGACTAT	393
AACATCCGGTTCCCGGTTCTGCCCCCTACCCCAGCT	49100
GGTCACGTGTCCACGGGGACCGGAAGTGGCGCCCGG	14400
CTTTCTGTCGAGGTCAGGTTTCCTCTCCTTTATGAA	437
GCAGCTTCCGCGGCCCCCGCCCGGCCTGCAGCGCCA	2350
GACGCAGCCCCAGAGCGATTCGCGTCCCGGAAGCGG	491
CTTACGGCCTCGCGCCATGGGCAGTATCCGCCGCCA	328
AGCTTTTCTGAGAGCGCGGGCAGGATGTGACCTCCC	675
GGTCACTTCGGCCCAGAGGCCCGCTCTTCCGCTGAG	564
GCACTTCCGGAGCCGGGCGTCTACAGGCCGAGGCCA	28500
GTCGGAAGTGGCCGTGAGCCCAAGCCGAGGTCCCGG	1130
TTGTGGACGCGGATTTGGGGGCGGGTATCCGGGCCT	564
CGGGAGCGGCCGAAGTGACGACTTCCGGGATGCTCC	7380
ACCAACCGGAAGTGATCGTGTCGTGGCCGAAGGAGG	32300
GCACGTGTTTCCTGGGGCTGCACCCCAGCACCACAC	2380
TTGGCCTGGGCTCTGGGCCACTTCCTGTGCTCTCCA	5490
TATCATTTTTACGACAGAGGTACAGGAAATTGTTTC	733
GACTGCGCCGGACGCGCCAGCCCTGCGCGATGACGT	678
CTAAAGGCAGGGACTACAAACACTTCCTGTTTGTGT	7710
AGCACCAGTGTTGTCTCTGCTTCCGGTCCTTATGGT	7490
